The results in this text go back to paper PMC7862700, “An all-to-all approach to the identification of sequence-specific readers for epigenetic DNA modifications on cytosine”.

Common to all, as to assay: DAPPL (digital affinity profiling via proximity ligation, sequencing); 10 mM Tris-HCl pH 7.5, 50 mM NaCl, 1 mM DTT, 4% glycerol, room temperature, 30 min; GST-TFs on glutathione beads, 16-mer random dsDNA library, 0.1% formaldehyde crosslink after washing; high values mean tight binding
The target in one test is T1, FEV (Homo sapiens, UniProt Q99581 1-238).
T1 sequence: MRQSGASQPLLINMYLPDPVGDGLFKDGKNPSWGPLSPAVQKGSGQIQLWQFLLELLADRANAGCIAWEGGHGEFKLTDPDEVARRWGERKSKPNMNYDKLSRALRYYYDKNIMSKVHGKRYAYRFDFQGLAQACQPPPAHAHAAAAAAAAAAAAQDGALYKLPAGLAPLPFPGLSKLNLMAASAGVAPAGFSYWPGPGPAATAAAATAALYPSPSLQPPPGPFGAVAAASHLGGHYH
The conditions noted are these: protein: recombinant; tags: N-terminal GST; dsDNA, one strand shown. In outline: (§1)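 Beads coated with glutathione captured GST-fused human transcription factors that had been expressed in yeast, and the factors were then given DNA barcodes and pooled with a tag-only sample. The pools were incubated with 200 nmole of a random double-stranded 16-mer DNA library in Tris/NaCl/DTT/glycerol buffer for 30 min at room temperature, washed, crosslinked with 0.1% formaldehyde and proximity-ligated with BsaI/T4 ligase at 37 °C for 1 h. PCR amplification and Illumina NextSeq500 sequencing came last. Binding signal is each hexamer's read frequency for a factor divided by its frequency for the tag-only sample.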

The next test deals with ETV5 (Homo sapiens, UniProt P41161 1-510). To be noted: protein: recombinant; tags: N-terminal GST; dsDNA, one strand shown. Summed up:
as §1

The target in another test is HSF1 (Homo sapiens, UniProt Q00613 1-529). The conditions noted are these: protein: recombinant; tags: N-terminal GST; chain copies: 3; dsDNA, one strand shown. In outline: as §1
A further test addresses T2, SPIC (Homo sapiens, UniProt Q8N5J4 1-248).
T2 sequence: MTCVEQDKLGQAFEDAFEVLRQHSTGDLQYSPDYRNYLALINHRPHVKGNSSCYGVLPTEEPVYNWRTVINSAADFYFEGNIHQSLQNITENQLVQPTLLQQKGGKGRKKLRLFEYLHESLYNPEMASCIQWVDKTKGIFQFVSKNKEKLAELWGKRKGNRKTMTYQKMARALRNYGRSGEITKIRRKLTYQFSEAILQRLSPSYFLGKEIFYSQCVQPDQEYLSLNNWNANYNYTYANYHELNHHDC
To be noted: protein: recombinant; tags: N-terminal GST; dsDNA, one strand shown. Summed up:
as §1

The target in a further test is ELF4 (Homo sapiens, UniProt Q99607 1-663). To be noted: protein: recombinant; tags: N-terminal GST; dsDNA, one strand shown. Summed up: as §1
The target in the next test is T3, ELK4 (Homo sapiens, UniProt P28324-2 1-405).
T3 sequence: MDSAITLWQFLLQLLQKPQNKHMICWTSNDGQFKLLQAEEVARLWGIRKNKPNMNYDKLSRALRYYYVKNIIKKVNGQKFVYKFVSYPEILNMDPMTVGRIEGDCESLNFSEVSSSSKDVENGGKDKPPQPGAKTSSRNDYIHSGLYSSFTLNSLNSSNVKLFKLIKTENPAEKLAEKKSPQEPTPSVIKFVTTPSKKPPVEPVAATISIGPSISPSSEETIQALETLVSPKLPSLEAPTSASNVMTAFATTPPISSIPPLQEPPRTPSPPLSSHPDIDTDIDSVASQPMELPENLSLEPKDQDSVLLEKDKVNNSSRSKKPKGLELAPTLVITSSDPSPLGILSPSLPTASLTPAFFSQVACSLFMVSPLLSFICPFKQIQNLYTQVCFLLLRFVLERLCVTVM
The conditions noted are these: protein: recombinant; tags: N-terminal GST; dsDNA, one strand shown. Summed up: as §1

For a further test, the target named is T4, ETV2 (Homo sapiens, UniProt O00321 1-342).
T4 sequence: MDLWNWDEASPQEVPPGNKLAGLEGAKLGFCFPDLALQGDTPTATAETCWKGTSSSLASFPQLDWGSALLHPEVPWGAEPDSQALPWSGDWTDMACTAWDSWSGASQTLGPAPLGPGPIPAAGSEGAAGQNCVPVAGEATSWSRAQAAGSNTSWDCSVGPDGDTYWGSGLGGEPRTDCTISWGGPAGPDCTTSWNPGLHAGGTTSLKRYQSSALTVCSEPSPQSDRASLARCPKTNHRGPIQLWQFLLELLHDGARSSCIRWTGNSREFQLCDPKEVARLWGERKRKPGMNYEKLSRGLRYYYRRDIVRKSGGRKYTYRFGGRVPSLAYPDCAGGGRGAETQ
To be noted: protein: recombinant; tags: N-terminal GST; dsDNA, one strand shown. In outline: as §1

The target of another test is T5, ELF3 (Homo sapiens, UniProt P78545 1-371).
T5 sequence: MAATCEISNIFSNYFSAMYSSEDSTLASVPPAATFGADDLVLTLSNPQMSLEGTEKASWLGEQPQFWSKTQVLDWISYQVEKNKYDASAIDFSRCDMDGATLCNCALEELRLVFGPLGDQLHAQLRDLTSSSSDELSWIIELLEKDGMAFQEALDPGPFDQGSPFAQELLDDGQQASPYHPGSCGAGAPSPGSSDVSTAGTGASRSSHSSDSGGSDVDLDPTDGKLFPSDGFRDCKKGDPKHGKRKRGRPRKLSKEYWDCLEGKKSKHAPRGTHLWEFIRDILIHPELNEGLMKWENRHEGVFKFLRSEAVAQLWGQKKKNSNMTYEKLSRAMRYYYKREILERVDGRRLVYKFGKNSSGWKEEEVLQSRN
The conditions noted are these: protein: recombinant; tags: N-terminal GST; dsDNA, one strand shown. Summed up: as §1

The target in a further test is CRX (Homo sapiens, UniProt O43186 1-299). The conditions noted are these: protein: recombinant; tags: N-terminal GST; dsDNA, one strand shown. In outline: as §1
A further test addresses ETV1 (Homo sapiens, UniProt P50549 1-477). To be noted: protein: recombinant; tags: N-terminal GST; dsDNA, one strand shown. Summed up: as §1
The target of a further test is T6, ERF (Homo sapiens, UniProt P50548 1-548).
T6 sequence: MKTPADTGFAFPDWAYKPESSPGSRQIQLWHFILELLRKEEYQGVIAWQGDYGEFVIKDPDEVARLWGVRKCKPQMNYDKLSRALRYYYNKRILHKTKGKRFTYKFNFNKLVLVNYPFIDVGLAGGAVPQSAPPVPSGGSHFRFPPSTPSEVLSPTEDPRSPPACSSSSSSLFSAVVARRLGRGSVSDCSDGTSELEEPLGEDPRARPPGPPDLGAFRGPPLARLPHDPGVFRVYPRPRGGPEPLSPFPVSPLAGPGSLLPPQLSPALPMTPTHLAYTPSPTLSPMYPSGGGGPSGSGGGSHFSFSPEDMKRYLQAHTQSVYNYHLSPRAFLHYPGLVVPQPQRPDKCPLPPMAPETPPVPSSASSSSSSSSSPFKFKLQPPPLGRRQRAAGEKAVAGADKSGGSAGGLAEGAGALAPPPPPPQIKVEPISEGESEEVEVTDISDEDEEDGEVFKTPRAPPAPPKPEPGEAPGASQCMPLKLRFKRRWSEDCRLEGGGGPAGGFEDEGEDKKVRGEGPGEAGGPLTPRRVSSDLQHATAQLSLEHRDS
To be noted: protein: recombinant; tags: N-terminal GST; dsDNA, one strand shown. In outline:
as §1

In a further test the target is T7, ETV3L (Homo sapiens, UniProt Q6ZN32 1-361).
T7 sequence: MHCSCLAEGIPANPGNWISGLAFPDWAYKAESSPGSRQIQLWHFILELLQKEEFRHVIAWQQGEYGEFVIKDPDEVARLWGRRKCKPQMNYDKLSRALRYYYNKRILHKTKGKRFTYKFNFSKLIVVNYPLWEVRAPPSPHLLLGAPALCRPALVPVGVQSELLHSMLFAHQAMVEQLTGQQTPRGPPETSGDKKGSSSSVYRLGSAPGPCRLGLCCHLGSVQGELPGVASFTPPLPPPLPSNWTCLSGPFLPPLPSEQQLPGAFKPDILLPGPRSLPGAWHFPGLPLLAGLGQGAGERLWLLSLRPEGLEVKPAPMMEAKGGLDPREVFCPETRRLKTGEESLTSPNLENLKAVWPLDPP
The conditions noted are these: protein: recombinant; tags: N-terminal GST; dsDNA, one strand shown. In outline:
as §1

In another test the target is T8, ETS2 (Homo sapiens, UniProt P15036 1-469).
T8 sequence: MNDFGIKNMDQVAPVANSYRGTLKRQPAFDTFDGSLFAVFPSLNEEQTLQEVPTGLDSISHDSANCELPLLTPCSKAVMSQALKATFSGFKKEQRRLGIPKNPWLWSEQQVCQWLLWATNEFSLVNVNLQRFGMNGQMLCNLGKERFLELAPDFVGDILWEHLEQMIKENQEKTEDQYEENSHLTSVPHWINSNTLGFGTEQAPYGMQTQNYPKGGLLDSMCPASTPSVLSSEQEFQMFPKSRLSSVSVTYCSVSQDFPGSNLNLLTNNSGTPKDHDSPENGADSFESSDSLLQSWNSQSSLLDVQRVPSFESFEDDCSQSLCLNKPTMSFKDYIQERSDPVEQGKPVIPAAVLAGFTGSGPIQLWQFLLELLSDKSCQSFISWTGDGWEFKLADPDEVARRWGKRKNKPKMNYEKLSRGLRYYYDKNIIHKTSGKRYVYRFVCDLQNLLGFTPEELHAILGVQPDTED
The conditions noted are these: protein: recombinant; tags: N-terminal GST; dsDNA, one strand shown. In outline: as §1

The target of a further test is T9, SPDEF (Homo sapiens, UniProt O95238 1-335).
T9 sequence: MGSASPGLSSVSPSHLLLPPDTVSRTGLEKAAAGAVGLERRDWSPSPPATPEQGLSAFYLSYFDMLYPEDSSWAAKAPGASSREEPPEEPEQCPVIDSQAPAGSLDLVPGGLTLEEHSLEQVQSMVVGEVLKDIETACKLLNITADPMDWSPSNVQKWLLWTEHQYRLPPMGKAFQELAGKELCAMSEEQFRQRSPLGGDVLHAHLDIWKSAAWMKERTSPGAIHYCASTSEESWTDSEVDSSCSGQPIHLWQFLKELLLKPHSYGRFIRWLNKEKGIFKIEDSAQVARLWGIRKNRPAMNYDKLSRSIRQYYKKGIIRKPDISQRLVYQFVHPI
To be noted: protein: recombinant; tags: N-terminal GST; dsDNA, one strand shown. In outline:
as §1

The target of the next test is T10, ETV7 (Homo sapiens, UniProt Q9Y603 1-341).
T10 sequence: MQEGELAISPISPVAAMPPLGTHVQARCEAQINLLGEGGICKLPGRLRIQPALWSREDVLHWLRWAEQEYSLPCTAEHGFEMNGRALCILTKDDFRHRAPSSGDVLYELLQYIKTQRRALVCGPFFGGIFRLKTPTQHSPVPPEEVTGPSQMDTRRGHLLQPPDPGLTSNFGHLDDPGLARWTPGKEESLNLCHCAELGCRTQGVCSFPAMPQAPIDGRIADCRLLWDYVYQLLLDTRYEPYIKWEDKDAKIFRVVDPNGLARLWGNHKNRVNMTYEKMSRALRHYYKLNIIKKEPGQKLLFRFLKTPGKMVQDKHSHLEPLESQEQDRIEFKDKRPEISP
To be noted: protein: recombinant; tags: N-terminal GST; dsDNA, one strand shown. Summed up: as §1

A further test has as its target T11, ELF5 (Homo sapiens, UniProt Q9UKW6-2 1-255).
T11 sequence: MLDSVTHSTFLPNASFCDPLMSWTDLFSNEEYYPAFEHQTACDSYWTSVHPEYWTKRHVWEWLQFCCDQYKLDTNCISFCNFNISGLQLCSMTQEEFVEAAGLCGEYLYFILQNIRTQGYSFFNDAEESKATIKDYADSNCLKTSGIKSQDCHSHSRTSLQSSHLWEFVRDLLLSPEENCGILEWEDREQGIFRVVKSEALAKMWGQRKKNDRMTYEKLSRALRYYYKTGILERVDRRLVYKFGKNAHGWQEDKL
To be noted: protein: recombinant; tags: N-terminal GST; dsDNA, one strand shown. In outline:
as §1

In another test the target is T12, ETV3 (Homo sapiens, UniProt P41162-2 1-143).
T12 sequence: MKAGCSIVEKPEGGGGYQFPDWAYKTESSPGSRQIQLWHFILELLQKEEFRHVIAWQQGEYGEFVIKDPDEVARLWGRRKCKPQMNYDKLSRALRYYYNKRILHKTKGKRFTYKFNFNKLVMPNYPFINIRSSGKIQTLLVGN
The conditions noted are these: protein: recombinant; tags: N-terminal GST; dsDNA, one strand shown. Summed up:
as §1

The target in another test is ETV6 (Homo sapiens, UniProt P41212 1-452). To be noted: protein: recombinant; tags: N-terminal GST; dsDNA, one strand shown. Summed up: as §1
Chain of ETV6 (P41212 whole entry): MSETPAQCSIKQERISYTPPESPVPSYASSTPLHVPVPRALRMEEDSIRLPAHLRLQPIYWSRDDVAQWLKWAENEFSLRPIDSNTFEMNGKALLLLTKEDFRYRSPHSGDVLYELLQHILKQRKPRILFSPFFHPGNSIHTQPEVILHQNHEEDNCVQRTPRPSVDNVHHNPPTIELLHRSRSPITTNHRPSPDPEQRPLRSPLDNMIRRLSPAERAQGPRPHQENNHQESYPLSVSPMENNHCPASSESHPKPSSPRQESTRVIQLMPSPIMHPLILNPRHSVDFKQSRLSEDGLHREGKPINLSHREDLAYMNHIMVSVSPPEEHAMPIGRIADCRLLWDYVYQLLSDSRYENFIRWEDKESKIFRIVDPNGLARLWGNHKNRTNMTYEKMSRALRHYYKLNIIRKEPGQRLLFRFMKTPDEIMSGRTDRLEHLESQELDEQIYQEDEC

Chain of ETV1 (P50549 whole entry): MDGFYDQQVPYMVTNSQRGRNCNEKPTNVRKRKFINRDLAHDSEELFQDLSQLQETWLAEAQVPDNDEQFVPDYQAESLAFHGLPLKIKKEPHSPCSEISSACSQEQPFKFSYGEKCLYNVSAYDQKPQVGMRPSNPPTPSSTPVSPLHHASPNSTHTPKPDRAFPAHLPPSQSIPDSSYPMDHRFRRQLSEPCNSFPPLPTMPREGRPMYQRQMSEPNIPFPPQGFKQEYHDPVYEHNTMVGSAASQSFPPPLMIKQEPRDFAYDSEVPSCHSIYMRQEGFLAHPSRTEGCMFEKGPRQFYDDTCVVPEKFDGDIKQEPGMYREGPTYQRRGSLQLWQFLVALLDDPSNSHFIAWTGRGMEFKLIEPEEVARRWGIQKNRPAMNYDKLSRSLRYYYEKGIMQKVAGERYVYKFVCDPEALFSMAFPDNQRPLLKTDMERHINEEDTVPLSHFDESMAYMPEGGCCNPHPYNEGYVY
Chain of ETV5 (P41161 whole entry): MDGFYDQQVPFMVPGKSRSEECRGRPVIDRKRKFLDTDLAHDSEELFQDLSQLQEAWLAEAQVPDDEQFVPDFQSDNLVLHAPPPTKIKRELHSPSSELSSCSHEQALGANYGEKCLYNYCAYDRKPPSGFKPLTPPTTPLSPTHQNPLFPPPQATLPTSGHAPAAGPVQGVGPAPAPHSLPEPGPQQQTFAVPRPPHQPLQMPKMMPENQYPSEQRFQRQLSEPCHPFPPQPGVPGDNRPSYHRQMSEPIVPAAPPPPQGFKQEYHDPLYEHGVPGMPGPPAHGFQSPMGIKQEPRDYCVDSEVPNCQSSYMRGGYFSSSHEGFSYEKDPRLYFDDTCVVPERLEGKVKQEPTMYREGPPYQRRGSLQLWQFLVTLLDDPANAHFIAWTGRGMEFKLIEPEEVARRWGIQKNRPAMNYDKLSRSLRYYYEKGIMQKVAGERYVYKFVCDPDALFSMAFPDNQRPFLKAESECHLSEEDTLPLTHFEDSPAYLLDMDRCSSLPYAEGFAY
Chain of ELF4 (Q99607 whole entry): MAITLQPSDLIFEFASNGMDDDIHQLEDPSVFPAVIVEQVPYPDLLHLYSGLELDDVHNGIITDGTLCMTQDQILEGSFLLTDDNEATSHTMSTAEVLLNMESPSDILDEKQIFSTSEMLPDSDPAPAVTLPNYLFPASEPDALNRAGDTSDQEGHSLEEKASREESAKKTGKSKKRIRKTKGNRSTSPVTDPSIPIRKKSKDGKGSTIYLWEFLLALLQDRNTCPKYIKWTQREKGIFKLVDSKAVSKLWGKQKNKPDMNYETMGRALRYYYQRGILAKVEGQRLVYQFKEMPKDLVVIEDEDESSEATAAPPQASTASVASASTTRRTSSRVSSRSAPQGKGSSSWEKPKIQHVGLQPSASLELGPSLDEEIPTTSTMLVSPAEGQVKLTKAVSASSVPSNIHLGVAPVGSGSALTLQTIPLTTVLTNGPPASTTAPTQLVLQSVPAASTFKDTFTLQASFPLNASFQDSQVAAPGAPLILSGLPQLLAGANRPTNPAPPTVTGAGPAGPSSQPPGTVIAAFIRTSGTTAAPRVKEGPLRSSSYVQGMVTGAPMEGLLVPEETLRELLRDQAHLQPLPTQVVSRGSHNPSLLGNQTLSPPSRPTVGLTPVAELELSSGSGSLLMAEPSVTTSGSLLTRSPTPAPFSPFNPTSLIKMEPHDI
Chain of CRX (O43186 whole entry): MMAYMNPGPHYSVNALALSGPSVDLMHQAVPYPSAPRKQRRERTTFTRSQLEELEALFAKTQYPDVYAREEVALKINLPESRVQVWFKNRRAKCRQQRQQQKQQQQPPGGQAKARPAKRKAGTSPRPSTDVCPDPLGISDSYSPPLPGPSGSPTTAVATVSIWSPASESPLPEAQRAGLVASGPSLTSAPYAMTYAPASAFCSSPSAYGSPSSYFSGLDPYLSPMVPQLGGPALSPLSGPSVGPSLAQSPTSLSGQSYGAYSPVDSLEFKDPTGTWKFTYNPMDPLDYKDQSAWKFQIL
Chain of HSF1 (Q00613 whole entry): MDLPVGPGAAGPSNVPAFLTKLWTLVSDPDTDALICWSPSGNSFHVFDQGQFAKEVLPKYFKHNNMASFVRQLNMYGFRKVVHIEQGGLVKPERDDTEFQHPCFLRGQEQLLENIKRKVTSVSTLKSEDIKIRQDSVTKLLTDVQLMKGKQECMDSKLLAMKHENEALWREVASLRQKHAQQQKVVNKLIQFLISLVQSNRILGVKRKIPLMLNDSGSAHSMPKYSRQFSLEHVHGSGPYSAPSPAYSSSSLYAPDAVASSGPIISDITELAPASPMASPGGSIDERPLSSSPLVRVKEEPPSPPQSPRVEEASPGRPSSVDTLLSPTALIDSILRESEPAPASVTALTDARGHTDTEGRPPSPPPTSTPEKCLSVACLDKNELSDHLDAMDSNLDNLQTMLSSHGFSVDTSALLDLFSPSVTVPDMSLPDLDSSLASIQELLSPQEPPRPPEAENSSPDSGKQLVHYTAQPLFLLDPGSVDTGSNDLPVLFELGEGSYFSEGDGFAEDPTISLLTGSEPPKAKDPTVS

Turning to GGACCT, the binding signal with FEV is 1.47 fold enrichment (6-mer frequency, TF over GST control); with ETV5, 1.37 fold enrichment (6-mer frequency, TF over GST control); with HSF1 it was 1.18 fold enrichment (6-mer frequency, TF over GST control); with SPIC, 1.46 fold enrichment (6-mer frequency, TF over GST control); with ELF4 it was 1.42 fold enrichment (6-mer frequency, TF over GST control); in the test with ELK4, 1.31 fold enrichment (6-mer frequency, TF over GST control). For the same sequence, the binding signal was 1.57 fold enrichment (6-mer frequency, TF over GST control) with ETV2; 1.14 fold enrichment (6-mer frequency, TF over GST control) with ELF3; 1.1 fold enrichment (6-mer frequency, TF over GST control) with CRX; 1.28 fold enrichment (6-mer frequency, TF over GST control) with ETV1; 1.31 fold enrichment (6-mer frequency, TF over GST control) with ERF; 1.43 fold enrichment (6-mer frequency, TF over GST control) with ETV3L. For the same sequence, the binding signal was 1.41 fold enrichment (6-mer frequency, TF over GST control) in the test with ETS2; 1.53 fold enrichment (6-mer frequency, TF over GST control) with SPDEF; 1.34 fold enrichment (6-mer frequency, TF over GST control) in the test with ETV7; 1.27 fold enrichment (6-mer frequency, TF over GST control) with ELF5; 1.32 fold enrichment (6-mer frequency, TF over GST control) with ETV3; 1.34 fold enrichment (6-mer frequency, TF over GST control) in the test with ETV6.
